Laboratory results from PubChem BioAssay AID493170 (National Center for Advancing Translational Sciences (NCATS), 2011).
Records with an inconclusive call do not appear. Active and inactive are the calls of the source. Calls follow the shape of the dose curve; as a rule, active = well fitted inhibition curve with a large enough effect; inconclusive = small, poorly fitted or top-dose-only effect, or effect the other way; inactive = flat fitted curve, though single readings scatter.

molecular target: Ubiquitin carboxyl-terminal hydrolase 2 (Homo sapiens) (UniProt O75604); assay: Ub-rhodamine 110 based assay for inhibitors Ubiquitin-specific Protease USP2a; settings: USP2a Ub-rhodamine110 cleavage, fluorescence; series mostly up to 38.3 µM; activity change, negative = inhibition: at the top concentration; also: nearly all actives have a fitted effect of over 50% in size
Sequence (O75604 whole entry, looked up): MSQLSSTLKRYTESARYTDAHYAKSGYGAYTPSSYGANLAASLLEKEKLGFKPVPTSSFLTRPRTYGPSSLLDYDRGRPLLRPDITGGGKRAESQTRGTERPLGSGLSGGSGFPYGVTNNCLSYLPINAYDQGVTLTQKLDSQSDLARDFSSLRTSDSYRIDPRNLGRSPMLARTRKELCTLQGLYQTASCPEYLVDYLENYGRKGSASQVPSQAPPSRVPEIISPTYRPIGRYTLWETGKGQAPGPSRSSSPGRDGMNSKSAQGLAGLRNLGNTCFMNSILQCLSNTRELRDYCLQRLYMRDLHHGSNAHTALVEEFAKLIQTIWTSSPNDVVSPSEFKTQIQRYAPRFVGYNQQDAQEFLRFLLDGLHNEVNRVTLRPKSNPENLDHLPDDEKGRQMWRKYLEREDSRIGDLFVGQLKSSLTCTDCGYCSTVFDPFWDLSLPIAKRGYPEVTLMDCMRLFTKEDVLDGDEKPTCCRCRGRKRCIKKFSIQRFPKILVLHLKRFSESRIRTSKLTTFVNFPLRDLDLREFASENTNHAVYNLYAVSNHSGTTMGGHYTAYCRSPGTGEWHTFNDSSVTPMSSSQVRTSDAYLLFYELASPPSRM
Method in brief: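 5 nM USP2a preincubated with compounds for 30 min at RT in 20 mM Tris-HCl pH 8.0, 2 mM CaCl2, 2 mM beta-mercaptoethanol, 0.05% CHAPS. Cleavage of 150 nM Ub-rhodamine 110 read kinetically (Ex 485/Em 531) for 7 min.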
% is scaled to controls: 0 for no effect and ±100 for the full control effect; potency is read from the fitted curve at half-maximal effect.

Activity change, negative = inhibition, inactive:
Cc1ccc(C(=O)N/C(=C/c2ccco2)C(=O)Nc2cccc(C(=O)O)c2)cc1 1.46%, Cc1nc2n(n1)CC(O)CS2 (stereo not drawn) -3.3%, CCCNC(=O)CS(=O)Cc1nc(-c2ccccc2C)oc1C (stereo not drawn) -6.47%, O=C(CN1CCOCC1)Nc1ccc(C2CCCCC2)cc1 14.6%, C(=N\N(c1ccccc1)c1ccccc1)/c1ccccn1 -9.06%, Nc1nc(NCCO)nc(NCC2CCCO2)c1[N+](=O)[O-] (stereo not drawn) -7.49%, COC(=O)C1Sc2[nH]c(=O)sc2C(c2ccc(Cl)cc2)C1C(=O)OC (stereo not drawn) -5.69%, CCOC(=O)c1[nH]c2ccc(OC)cc2c1NC(=O)CCN1CCCC(C)C1 (stereo not drawn) -9.84%, CCOC(=O)N1CCN(S(=O)(=O)c2ccc(C)cc2)C1c1ccc(OC)cc1 (stereo not drawn) -18.1%, CC(=O)Nc1ccc(Nc2cc(C)nc(Nc3ccc(NC(C)=O)cc3)n2)cc1 -6.62%, CCOc1cc(/C=C/c2nc3cc(C)c(C)cc3s2)ccc1OCC(=O)N1CCOCC1 -17%, COc1cccc(NC(=O)CSc2nncn2-c2ccccn2)c1 -6.25%, Cc1ccc2[nH]c3c(c2c1)CN(C(=O)CN1CCSCC1)CC3 1.52%, COc1ccccc1N1CCN(c2cc(C)nc3nc(C)nn23)CC1 -3.98%, Cc1cnc(N)c2c(=O)oc3ccccc3c12 -3.73%

Potency, active:
O=C(COC(=O)c1c2c(nc3ccccc13)/C(=C/c1ccco1)CC2)NC1CCCC1 3.55 µM, Cc1ccc(N=C2NC(=O)/C(=C/C=C/c3ccco3)S2)cc1 7.08 µM, Cc1cccc(OCC(=O)Nc2ccc(N3CCCC3)cc2)c1C 11.2 µM
